Measurements as given in PubChem BioAssay AID651957 (The Scripps Research Institute Molecular Screening Center, 2012).
Hit rate of the full screen: of about 370,000 compounds, about 620 (0.17%) were called active. This is one part of a sample in which actives are shown more often than they occur.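 How the source made its calls: active means inhibition above the mean inhibition of all tested compounds plus 3 SD, set per campaign (cut at about 52% in these data); inactive means the rest.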

biological target: Nuclear receptor coactivator 2 (Homo sapiens) (UniProt Q15596); assay: decrease of SRC2 fusion reporter luminescence – cell-based, SRC2 inhibitor project, primary screen (AID 651957); conditions: HEK293 GAL4-SRC2 luciferase reporter, at 9 µM, hits give high values;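 further: 0% = DMSO treated cells and 100% = cells given Gossypol at 36 µM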
Sequence (Q15596 whole entry, looked up, the tested form may be a part): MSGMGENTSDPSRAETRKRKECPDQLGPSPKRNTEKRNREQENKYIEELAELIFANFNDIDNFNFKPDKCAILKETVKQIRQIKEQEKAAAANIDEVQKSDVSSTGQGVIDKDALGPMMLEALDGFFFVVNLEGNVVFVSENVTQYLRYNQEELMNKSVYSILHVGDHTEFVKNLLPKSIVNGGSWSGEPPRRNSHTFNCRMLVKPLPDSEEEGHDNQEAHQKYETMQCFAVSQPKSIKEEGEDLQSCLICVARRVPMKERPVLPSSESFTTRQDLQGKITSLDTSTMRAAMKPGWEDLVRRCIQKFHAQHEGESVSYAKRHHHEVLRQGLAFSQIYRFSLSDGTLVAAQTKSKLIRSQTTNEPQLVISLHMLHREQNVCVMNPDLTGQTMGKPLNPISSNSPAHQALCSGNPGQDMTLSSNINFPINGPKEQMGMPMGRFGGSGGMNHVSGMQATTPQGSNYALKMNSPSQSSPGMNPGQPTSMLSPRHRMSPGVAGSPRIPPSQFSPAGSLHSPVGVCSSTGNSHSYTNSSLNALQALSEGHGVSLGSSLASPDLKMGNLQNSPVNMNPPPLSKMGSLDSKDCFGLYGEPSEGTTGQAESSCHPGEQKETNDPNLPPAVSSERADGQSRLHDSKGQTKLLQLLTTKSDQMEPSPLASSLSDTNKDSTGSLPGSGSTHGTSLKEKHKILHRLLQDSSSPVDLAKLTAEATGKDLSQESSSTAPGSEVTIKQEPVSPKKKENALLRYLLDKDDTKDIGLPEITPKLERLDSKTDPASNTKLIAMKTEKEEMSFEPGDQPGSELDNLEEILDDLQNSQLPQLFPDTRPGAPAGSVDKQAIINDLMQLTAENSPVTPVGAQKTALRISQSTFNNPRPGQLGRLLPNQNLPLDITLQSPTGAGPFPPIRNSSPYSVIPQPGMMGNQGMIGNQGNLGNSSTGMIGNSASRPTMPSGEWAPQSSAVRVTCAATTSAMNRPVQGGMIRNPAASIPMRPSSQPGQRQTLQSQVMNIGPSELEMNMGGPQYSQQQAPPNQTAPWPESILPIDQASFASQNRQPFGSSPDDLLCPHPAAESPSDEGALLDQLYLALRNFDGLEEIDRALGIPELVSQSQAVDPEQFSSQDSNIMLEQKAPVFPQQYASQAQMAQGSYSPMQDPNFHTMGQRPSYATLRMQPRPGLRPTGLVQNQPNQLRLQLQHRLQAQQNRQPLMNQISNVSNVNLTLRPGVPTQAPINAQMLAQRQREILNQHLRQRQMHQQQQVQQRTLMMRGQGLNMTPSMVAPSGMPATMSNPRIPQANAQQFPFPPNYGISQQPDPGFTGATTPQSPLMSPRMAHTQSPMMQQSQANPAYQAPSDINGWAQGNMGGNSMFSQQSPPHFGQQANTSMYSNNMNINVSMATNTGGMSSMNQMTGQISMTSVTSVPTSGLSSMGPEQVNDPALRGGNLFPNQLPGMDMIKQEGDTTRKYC

inhibition, active:
O=c1oc2ccccc2cc1-c1cn(-c2ccccc2)c(=S)[nH]1 80.4%
COc1ccc(/C=C2/SC(=O)N(CCCCCC(=O)Nc3ccccc3C(=O)O)C2=S)cc1 58.3%
Cc1ccc(CS(=O)(=O)c2ncc(Cl)c(C(=O)Nc3nnc(C)s3)n2)cc1 64%
C=CCOc1ccc(/C=C2\SC(=S)N(CCC(=O)O)C2=O)cc1 85.7%
O=C(Nc1ccccc1Cl)/C(Cl)=C(\Cl)S(=O)c1ccccc1 (stereo unspecified) 85.5%
CCOC(=O)C1=C(c2ccc(OC)cc2)C(=O)c2ccccc2C1=O 73.8%
CN(c1ccc2nc3ccccc3c(=O)n2n1)C1CCCCC1 72.1%
O=C(CN1C(=O)c2ccccc2S1(=O)=O)N1CCc2ccccc21 73.3%
O=C1NC(c2ccccc2)Cc2ccncc21 (stereo unspecified) 58.9%
CC(C)(C)c1ccc(Oc2ccc(N)cc2)cc1 92%
Cc1cc(Nc2ccccc2)n(C(=O)c2ccc(N)cc2)n1 62%
CCOc1ccc(NC(=S)NC(=O)/C=C/c2ccc(OC)cc2)c([N+](=O)[O-])c1 95.6%
COc1cc(SC)ccc1C(=O)Nc1nc(C)cs1 73.4%
CC1=CC(C)(C)Nc2ccc(OC(=O)CN3C(=O)C4CCCCC4C3=O)cc21 (stereo unspecified) 52.7%
COc1ccc(Nc2ncnc3ccc(Br)cc23)c(OC)c1 86.6%
CCOc1cc(/C=C(/C#N)c2ccc(Cl)cc2)cc(Cl)c1OCC(=O)O 56.9%

inhibition, inactive:
O=C(Nc1ccccc1)N1CCN(Cc2nc3ccccc3c(=O)[nH]2)CC1 -10.6%
CN(C)[C@H]1CCN(c2cccc3c2S(=O)(=O)N2CC[C@H](C2)O3)C1 -9.6%
COC(=O)C1=C(C)N(Cc2cccc(C(F)(F)F)c2)C(=NCc2cccc(C(F)(F)F)c2)NC1c1ccccc1C(F)(F)F (stereo unspecified) -30.7%
O=C1CC[C@@H](COc2ccc3[nH]cc(-c4ccccc4)c3c2-c2ccccc2)N1 4.07%
COc1cccc(CC(=O)N2CCN(C(=O)C(=O)c3cccc(C(F)(F)F)c3)CC2)c1 7.57%
N=c1n(CCc2ccccc2)c2ccccc2n1Cc1ccccc1F 2.8%
CCOC(=O)c1ccccc1NS(=O)(=O)c1c(C)nc2sccn2c1=O -4.6%
COc1ccc(CCOC2OC(CO)C(OC(=O)/C=C/c3ccc(O)c(OC)c3)C(O[C@H]3O[C@@H](C)[C@H](O)[C@@H](O)[C@H]3O)C2O)cc1O (stereo partly specified) -2.46%
COc1cc(Cl)c(C)cc1NC(=O)COC(=O)c1cc(SC)ccc1Cl -3.4%
CC(CCN1CCC(C(O)(c2ccccc2)c2ccccc2)CC1)Oc1ccc(Cl)cc1 (stereo unspecified) -21.2%
CC1(C)Cc2c(sc3nc(SCC(=O)NCc4ccccc4)n(-c4ccccc4)c(=O)c23)CS1 -9.11%
C=CCNC(=O)c1sc(SC)cc1-c1ccc(Cl)cc1 3.88%
CN1CCCCC(NC(=O)C(C)(C)C)C1=O (stereo unspecified) -8.4%
CC(CCN1CCC(C(O)(c2ccccc2)c2ccccc2)CC1)Oc1ccc(C(F)(F)F)cc1 (stereo unspecified) -7.91%
COc1ccc(S(=O)(=O)N2CCc3ccccc32)cc1C(=O)Nc1cc(S(C)(=O)=O)ccc1Cl -10.2%
O=C(CSc1nnc(-c2ccccn2)n1-c1ccccc1)Nc1ccc2cn[nH]c2c1 -5.6%
Cc1ccc(CSc2nnc(SCC(=O)NN=Cc3cc(Br)ccc3F)s2)cc1 15%
Cc1c(C(C)c2ccccc2O)[nH]c2ccccc12 (stereo unspecified) -18.6%
CCCCn1c(N)c(N(Cc2ccccc2OC)C(=O)COc2cc(C)ccc2Cl)c(=O)[nH]c1=O -2.7%
CC(C)CC(CCc1ccccc1)OS(N)(=O)=O (stereo unspecified) -15.3%
COc1cc(/C=C/C(=O)OCC(=O)Nc2cccc(Oc3ccccc3)c2)ccc1O 11.1%
Cc1csc(NC(=O)CN2CCCCCC2)n1 -13.9%
Cc1ccccc1NC(=O)COC(=O)c1ccc(Sc2ncn[nH]2)c([N+](=O)[O-])c1 -15.7%
CC1(C)CC(=O)c2sc(N)nc2C1 3.79%
COc1ccc2c(c1)CN1CN(CCc3ccccc3)S(=O)(=O)CC21 (stereo unspecified) 5.4%
COc1ccc(N2c3ccccc3CN(Cc3ccccc3)[C@@H](C)[C@H]2Cc2ccc(-c3ccccc3)cc2)cc1 -9.73%
CN1CCNC(=O)C1CC(=O)NCCC1=CCCCC1 (stereo unspecified) 20.1%
CC(=O)c1cc(-c2ccc3ccccc3c2)c(=O)n2c1CCC2 -32.7%
CC(c1ccc(N)cc1)c1cn(C)c2ccccc12 (stereo unspecified) -4.44%
OCC[C@H]1C[C@H](O)[C@@H](O)[C@]2(CCc3ccccc3O2)O1 3.27%
COc1ccc2c(c1)CCC/C2=N\OC(=O)c1ccccc1F 4.64%
NNC(=O)C1CC(O)CN1S(=O)(=O)c1ccc(Cl)cc1 (stereo unspecified) 23.4%
O=C(NCc1ccccn1)[C@@H]1CCCN1C(=O)[C@@H]1CCCN1C(=O)c1ccccc1 -0.2%
CCC(C)(C(=O)NC1CCCCC1)N(C)C(=O)c1ccc2c(c1)OCO2 (stereo unspecified) -11.6%
COc1cccc(NC(=O)N(C)C[C@@H]2OCc3cn(nn3)CCCC(=O)N([C@@H](C)CO)C[C@H]2C)c1 -2.21%
COC[C@@H]1CCCN1c1ccc2c(c1)O[C@H](C)CCN(C1CC1)S2(=O)=O 14.3%
COC(=O)[C@]12C[C@H](CC(=O)NCc3ccccc3)C(=O)N(CCC3=CCCCC3)C1=C[C@H](C(C)(C)C)O[C@@H]2C 28.1%
Cc1cc(OCCCC(=O)NCCN2C(=O)S/C(=C\c3cccnc3)C2=O)ccc1Cl -14.1%
COc1cccc(NC(=O)C2(C)CCN2Cc2ccccc2Cl)c1 (stereo unspecified) -0.04%
Cn1c(Nc2ccccc2)cc(=O)n(C)c1=O -0.54%
Cc1cccc(NC(=O)c2cc3c(C)nn(-c4ccccc4)c3s2)c1 0.27%
Cc1noc(C)c1S(=O)(=O)N(C)C[C@H]1OCCCC[C@@H](C)Oc2ccc(NC(=O)CCCN(C)C)cc2C(=O)N([C@H](C)CO)C[C@@H]1C -6.35%
CC(=O)OC12CCCN(C1)/C(=C/c1ccncc1)C2 (stereo unspecified) 12.7%
COc1ccc2cc(C(=O)O)n(CC(=O)c3ccccc3)c2c1 -12.1%
Cc1ccccc1NC(=O)Cn1nnc(-c2ccccc2F)n1 11.4%
Cc1ccc(-n2c(SCC(=O)Nc3ccc(S(=O)(=O)Nc4nccs4)cc3)nnc2-c2ccccn2)cc1 9.13%
CC(C)Cc1nc(Nc2ccc(S(=O)(=O)N3CCCC3)cc2)c2nnn(Cc3ccccc3)c2n1 -14.5%
COCCCNC(=O)C[C@H]1C[C@@]2(C(=O)OC)C(=C[C@H](C(C)(C)C)O[C@@H]2C)N(Cc2ccc(Cl)cc2Cl)C1=O 16.8%
COc1ccc(CN2C(=O)N3Cc4cc(OC)ccc4C3CS2(=O)=O)cc1 (stereo unspecified) 15.8%
Cc1nc(N)nc(SCc2ccc([N+](=O)[O-])cc2)c1N -3.96%
CCOC(=O)C1=C(CC)Nc2ccccc2N=C1N 12.5%
C=CCN1C(=O)[C@H](CC(=O)NCCCN2CCCC2=O)[C@@]2(C(=O)OCC)CCCC=C12 -13.7%
CCOC(=O)C1C(=O)C=C(c2ccc(OC)cc2)CC1c1ccco1 (stereo unspecified) -4.74%
CCCC(=O)N1CCC1(C)C(=O)NCc1ccc(SC)cc1 (stereo unspecified) -38.9%
CCOc1ccc(NC(=O)COC(=O)C2CCC(=O)N2)c([N+](=O)[O-])c1 (stereo unspecified) -12.2%
CCCCOCCCNC(=O)C[C@H]1C[C@@]2(C(=O)OC)C(=C[C@H](COCc3ccccc3)O[C@@H]2C)N(Cc2cccc3ccccc23)C1=O 6.59%
Cc1ccc(NC(=O)Nc2cc(C)nn2-c2ccccc2)cc1 -32.3%
O=C(Nc1nc2ccc(Cl)cc2s1)c1cc(-c2ccc(Cl)cc2)nc2ccccc12 -2.88%
COC(=O)C1=C(C)N(Cc2cccc(C(F)(F)F)c2)C(=NCc2ccccc2)NC1c1ccc(Cl)cc1 (stereo unspecified) -0.5%
Nn1c(SCC(=O)Nc2ccc(S(N)(=O)=O)cc2)nnc1-c1n[nH]c2c1CCC2 10.6%
Cc1nc(-c2ccccc2)cn2c1nc1ccccc12 7.57%
CCCOc1ccc(F)cc1-c1cc(C(=O)Nc2ccc(F)cc2)[nH]n1 0.04%
COc1c(C=O)c(CCN(C)C(=O)c2ccc(F)cc2)cc2c1OCO2 0.41%
Cc1ccc(-n2c(SCC(=O)Nc3cccc4ccccc34)nnc2-c2ccco2)cc1 -19.3%
O=C(NC1CCCCN(Cc2cccc(C(F)(F)F)c2)C1=O)c1ccccc1I (stereo unspecified) 18.9%
COc1cc(C(=O)Nc2cc(C(F)(F)F)ccc2N2CCOCC2)ccc1O -7.29%
CC1CCC2(CC1)NC(=O)N(CC(=O)NCc1ccco1)C2=O (stereo unspecified) -29.4%
CC(C)N1CCCCC(NC(=O)C(C)(C)C)C1=O (stereo unspecified) 11.4%
Cc1ccccc1NC(=O)c1nn(-c2ccc(F)c(F)c2)ccc1=O 1.35%
CCNc1nc(NC(C)C)nc(OCCOC(=O)c2ccccc2)n1 -5.88%
COc1ccc(S(=O)(=O)NCC(=O)NCc2cc(=O)n(C)c(=O)n2C)cc1F -9.55%
O=C(NC(=S)N1CCN(Cc2ccccc2)CC1)c1ccccc1 -12.4%
Cc1cccc(Nc2nc3c(S(=O)(=O)c4ccccc4)nnn3c3ccccc23)c1C 6.13%
COC(=O)c1ccc(CN2C(=O)[C@]3(OCCC=C[C@H]3C)c3c(Br)cccc32)cc1 4.53%
O=C1NC(c2ccccc2)Oc2ccccc21 (stereo unspecified) -0.1%
